# Experimental data as given in article PMC7862700, “An all-to-all approach to the identification of sequence-specific readers for epigenetic DNA modifications on cytosine”.
# Experiments:
# Experiment in all cases: DAPPL (digital affinity profiling via proximity ligation, sequencing); 10 mM Tris-HCl pH 7.5, 50 mM NaCl, 1 mM DTT, 4% glycerol, room temperature, 30 min; GST-TFs on glutathione beads, 16-mer random dsDNA library, 0.1% formaldehyde crosslink after washing; high values mean tight binding
# FEV = molecular target: T1, FEV (Homo sapiens, UniProt Q99581 1-238); settings: protein: recombinant; tags: N-terminal GST; dsDNA, one strand shown
# T1 sequence: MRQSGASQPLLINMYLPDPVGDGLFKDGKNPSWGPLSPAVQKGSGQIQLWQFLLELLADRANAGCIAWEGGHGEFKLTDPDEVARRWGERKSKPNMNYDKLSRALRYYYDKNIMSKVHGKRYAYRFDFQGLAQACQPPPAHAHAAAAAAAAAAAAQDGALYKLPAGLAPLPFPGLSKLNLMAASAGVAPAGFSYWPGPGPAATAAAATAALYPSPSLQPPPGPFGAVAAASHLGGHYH
# In short: (§1)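 Pools of DNA-barcoded human transcription factors, expressed in yeast as GST fusions on glutathione beads and combined with a tag-only sample, were incubated with 200 nmole of a 16-mer random double-stranded DNA library. Incubation took 30 min at room temperature in Tris/NaCl/DTT/glycerol buffer and was followed by washing, 0.1% formaldehyde crosslinking, proximity ligation (BsaI/T4 ligase, 1 h, 37 °C), PCR amplification and sequencing on an Illumina NextSeq500. Binding signal is the ratio of a hexamer's read frequency for a factor to its frequency for the tag-only sample.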
# ETV5 = ETV5 (Homo sapiens, UniProt P41161 1-510); settings: protein: recombinant; tags: N-terminal GST; dsDNA, one strand shown
# In short: as §1
# HSF1 = HSF1 (Homo sapiens, UniProt Q00613 1-529); settings: protein: recombinant; tags: N-terminal GST; chain copies: 3; dsDNA, one strand shown
# In short: as §1
# SPIC = molecular target: T2, SPIC (Homo sapiens, UniProt Q8N5J4 1-248); settings: protein: recombinant; tags: N-terminal GST; dsDNA, one strand shown
# T2 sequence: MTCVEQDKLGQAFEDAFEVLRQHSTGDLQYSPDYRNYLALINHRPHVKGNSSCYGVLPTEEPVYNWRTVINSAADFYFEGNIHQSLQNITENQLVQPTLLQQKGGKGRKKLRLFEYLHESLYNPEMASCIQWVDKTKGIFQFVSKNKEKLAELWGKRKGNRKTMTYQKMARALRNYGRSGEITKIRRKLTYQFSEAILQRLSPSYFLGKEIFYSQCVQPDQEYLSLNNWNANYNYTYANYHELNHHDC
# In short: as §1
# ELF4 = ELF4 (Homo sapiens, UniProt Q99607 1-663); settings: protein: recombinant; tags: N-terminal GST; dsDNA, one strand shown
# In short: as §1
# ELK4 = molecular target: T3, ELK4 (Homo sapiens, UniProt P28324-2 1-405); settings: protein: recombinant; tags: N-terminal GST; dsDNA, one strand shown
# T3 sequence: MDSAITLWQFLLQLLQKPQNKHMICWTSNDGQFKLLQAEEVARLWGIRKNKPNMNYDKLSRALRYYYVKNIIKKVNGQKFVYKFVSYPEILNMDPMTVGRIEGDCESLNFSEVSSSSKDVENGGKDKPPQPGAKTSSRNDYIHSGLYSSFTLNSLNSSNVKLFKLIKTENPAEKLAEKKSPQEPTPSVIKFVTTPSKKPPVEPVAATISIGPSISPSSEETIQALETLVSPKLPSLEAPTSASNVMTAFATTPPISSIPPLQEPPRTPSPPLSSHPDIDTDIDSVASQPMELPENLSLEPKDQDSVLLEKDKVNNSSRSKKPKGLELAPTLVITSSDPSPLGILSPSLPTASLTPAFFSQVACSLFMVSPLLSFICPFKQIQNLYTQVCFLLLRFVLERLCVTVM
# In short: as §1
# ETV2 = molecular target: T4, ETV2 (Homo sapiens, UniProt O00321 1-342); settings: protein: recombinant; tags: N-terminal GST; dsDNA, one strand shown
# T4 sequence: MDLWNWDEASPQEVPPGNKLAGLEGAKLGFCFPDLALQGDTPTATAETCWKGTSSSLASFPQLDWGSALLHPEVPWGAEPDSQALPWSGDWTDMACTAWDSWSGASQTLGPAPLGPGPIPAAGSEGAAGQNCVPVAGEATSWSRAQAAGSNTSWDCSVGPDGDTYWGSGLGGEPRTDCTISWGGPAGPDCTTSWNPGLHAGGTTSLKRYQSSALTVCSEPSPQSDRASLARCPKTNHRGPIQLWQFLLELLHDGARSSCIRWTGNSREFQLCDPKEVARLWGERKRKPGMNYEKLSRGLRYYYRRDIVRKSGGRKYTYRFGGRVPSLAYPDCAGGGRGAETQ
# In short: as §1
# ELF3 = molecular target: T5, ELF3 (Homo sapiens, UniProt P78545 1-371); settings: protein: recombinant; tags: N-terminal GST; dsDNA, one strand shown
# T5 sequence: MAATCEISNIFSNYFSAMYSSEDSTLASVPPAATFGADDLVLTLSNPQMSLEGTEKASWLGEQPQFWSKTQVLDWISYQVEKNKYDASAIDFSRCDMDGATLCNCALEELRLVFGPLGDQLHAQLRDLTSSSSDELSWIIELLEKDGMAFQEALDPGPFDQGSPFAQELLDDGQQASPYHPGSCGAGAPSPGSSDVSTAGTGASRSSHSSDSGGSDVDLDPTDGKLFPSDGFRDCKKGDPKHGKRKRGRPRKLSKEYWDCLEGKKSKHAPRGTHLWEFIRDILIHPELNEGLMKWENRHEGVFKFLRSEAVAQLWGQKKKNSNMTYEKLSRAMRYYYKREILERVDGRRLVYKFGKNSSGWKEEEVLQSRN
# In short: as §1
# CRX = CRX (Homo sapiens, UniProt O43186 1-299); settings: protein: recombinant; tags: N-terminal GST; dsDNA, one strand shown
# In short: as §1
# Sequence of CRX (O43186 whole entry): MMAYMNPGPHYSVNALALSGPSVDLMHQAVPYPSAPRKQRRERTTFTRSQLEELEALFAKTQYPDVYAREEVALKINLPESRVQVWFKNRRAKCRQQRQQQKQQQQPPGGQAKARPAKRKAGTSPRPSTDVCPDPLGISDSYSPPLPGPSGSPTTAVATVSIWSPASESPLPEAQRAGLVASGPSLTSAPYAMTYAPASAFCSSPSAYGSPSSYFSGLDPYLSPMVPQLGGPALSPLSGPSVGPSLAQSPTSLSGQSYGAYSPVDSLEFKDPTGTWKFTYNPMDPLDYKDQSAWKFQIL
# Sequence of ETV5 (P41161 whole entry): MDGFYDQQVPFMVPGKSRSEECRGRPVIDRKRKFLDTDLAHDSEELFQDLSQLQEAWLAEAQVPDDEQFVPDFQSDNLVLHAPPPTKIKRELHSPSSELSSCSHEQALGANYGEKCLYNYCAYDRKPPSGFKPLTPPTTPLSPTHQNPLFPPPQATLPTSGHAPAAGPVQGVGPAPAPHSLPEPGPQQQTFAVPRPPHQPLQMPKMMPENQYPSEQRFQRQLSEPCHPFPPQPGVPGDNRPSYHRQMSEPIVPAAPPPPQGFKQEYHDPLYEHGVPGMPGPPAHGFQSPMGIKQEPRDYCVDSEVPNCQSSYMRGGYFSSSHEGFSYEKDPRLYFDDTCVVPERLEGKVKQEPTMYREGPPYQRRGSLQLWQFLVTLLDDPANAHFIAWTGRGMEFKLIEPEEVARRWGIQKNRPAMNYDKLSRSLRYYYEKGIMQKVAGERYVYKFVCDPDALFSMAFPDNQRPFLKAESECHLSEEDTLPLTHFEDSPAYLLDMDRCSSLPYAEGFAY
# Sequence of HSF1 (Q00613 whole entry): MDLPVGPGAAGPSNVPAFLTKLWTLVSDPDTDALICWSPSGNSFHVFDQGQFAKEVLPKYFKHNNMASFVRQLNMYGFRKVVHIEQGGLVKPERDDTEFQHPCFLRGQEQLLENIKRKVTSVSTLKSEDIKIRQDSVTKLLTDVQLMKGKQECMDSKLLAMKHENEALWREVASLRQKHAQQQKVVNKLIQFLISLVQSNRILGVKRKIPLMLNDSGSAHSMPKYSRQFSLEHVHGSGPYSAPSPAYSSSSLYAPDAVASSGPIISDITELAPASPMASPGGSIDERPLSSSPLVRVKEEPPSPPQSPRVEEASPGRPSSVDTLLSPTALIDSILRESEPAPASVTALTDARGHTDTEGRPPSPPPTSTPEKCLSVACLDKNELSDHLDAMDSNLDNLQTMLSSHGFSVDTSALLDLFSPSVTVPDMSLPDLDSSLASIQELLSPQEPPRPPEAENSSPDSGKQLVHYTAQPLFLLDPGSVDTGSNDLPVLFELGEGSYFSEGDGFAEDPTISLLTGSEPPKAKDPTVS
# Sequence of ELF4 (Q99607 whole entry): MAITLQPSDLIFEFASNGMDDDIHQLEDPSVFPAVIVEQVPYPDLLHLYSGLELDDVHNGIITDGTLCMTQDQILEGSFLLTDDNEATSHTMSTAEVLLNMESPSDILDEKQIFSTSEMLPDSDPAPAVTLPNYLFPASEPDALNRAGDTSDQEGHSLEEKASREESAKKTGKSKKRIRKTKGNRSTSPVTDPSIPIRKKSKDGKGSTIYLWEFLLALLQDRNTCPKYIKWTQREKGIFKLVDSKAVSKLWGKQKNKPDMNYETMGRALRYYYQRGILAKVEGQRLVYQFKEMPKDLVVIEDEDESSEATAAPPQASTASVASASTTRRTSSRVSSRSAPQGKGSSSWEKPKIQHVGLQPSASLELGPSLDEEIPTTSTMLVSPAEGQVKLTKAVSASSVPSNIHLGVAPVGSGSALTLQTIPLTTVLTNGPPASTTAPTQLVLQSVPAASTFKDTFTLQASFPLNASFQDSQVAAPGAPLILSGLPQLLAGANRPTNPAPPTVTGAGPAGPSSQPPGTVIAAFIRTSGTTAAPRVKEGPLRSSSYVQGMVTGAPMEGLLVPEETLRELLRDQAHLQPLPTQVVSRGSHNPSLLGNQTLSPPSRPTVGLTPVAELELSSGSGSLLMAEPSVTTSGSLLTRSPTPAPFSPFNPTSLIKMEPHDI
sequence,measurement,setting,value
TGGATG,binding signal,FEV,"1.35 fold enrichment (6-mer frequency, TF over GST control)"
same,binding signal,ETV5,"1.42 fold enrichment (6-mer frequency, TF over GST control)"
same,binding signal,HSF1,"1.52 fold enrichment (6-mer frequency, TF over GST control)"
same,binding signal,SPIC,"1.46 fold enrichment (6-mer frequency, TF over GST control)"
same,binding signal,ELF4,"1.49 fold enrichment (6-mer frequency, TF over GST control)"
same,binding signal,ELK4,"1.23 fold enrichment (6-mer frequency, TF over GST control)"
same,binding signal,ETV2,"1.49 fold enrichment (6-mer frequency, TF over GST control)"
same,binding signal,ELF3,"1.65 fold enrichment (6-mer frequency, TF over GST control)"
same,binding signal,CRX,"1.45 fold enrichment (6-mer frequency, TF over GST control)"
